What all share (assay): NCI-60 one-dose screen, 48 h (100 = growth as untreated, 0 = no growth, -100 = all killed)
Conditions in all cases: 10 µM unless noted

The subject of experiment [1] is DU-145 prostate.
In experiment [2] the test system is K-562 leukemia.
Experiment [3] concerns MALME-3M melanoma.
The test system of experiment [4] is MDA-MB-231 breast.
For experiment [5], the system named is RXF 393 renal.
The subject of experiment [6] is SF-268 CNS.
Experiment [7] has as its system SF-295 CNS.
The test system of experiment [8] is SF-539 CNS.
In experiment [9] the test system is UACC-257 melanoma.
Experiment [10] concerns M14 melanoma.

This is part of a sample that, as a whole, favours compounds with a hit. Of some 83,000 tested, about 20% had one in any assay.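 Single-concentration screen, 48 h exposure, 96-well plates. Endpoint: percent growth. Below 10 = active.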 A number with no mark means an inactive call. The source made the active and inactive calls.

Turning to `CC[C@H](C)[C@H](NC(=O)[C@H]1CCCCN1C)C(=O)N(C)[C@H](C[C@@H](OC(C)=O)c1cccc(C(=O)N[C@@H](Cc2ccccc2)C[C@H](C)C(=O)O)n1)C(C)C`, the growth in experiment [1] was -16.1% (active); in experiment [2], 7.77% (active); in experiment [3], 64.1%; in [4] it was -0.17% (active); in experiment [5] it was 31.2%; in [6], 18%. In addition, the growth in experiment [7] is 2.98% (active); in experiment [8] it was -10.7% (active); in [9] it was 47.9%; in experiment [10], 10%.

As to `COc1cc(/C=C\c2cc(OC)c(OC)c(OC)c2)cc(NS(=O)(=O)c2cccc(Cl)c2)c1OC`, the growth in [1] was -31.6% (active); in experiment [2], 11.2%; in experiment [3], 112%; in experiment [4] it was 27%; in experiment [5] it was 37.8%; in experiment [6], -2.74% (active). In addition, the growth was 13.8% in experiment [7], -0.958% (active) in [8], 57.3% in experiment [9] and 9.89% (active) in experiment [10].

For `COC(=O)[C@@H](C)C[C@H](Cc1ccccc1)NC(=O)c1nc([C@@H](C[C@H](C(C)C)N(C)C(=O)[C@@H](NC(=O)[C@H]2C[C@H](O)CCN2C)C(C)C)OC(C)=O)sc1C(C)C`, the growth in experiment [1] was -4.78% (active); in experiment [2], 5.9% (active); in [3], 28.4%; in experiment [4] it was 3.71% (active); in experiment [5] it was 18.9%; in experiment [6], 13.8%. Moreover, the growth in experiment [7] was -16.8% (active); in [8] it was -36.9% (active); in experiment [9], 66.1%; in experiment [10], -22.4% (active).

Take `COc1ccc(C(O)(C(=O)O)c2ccc(OC)cc2)cc1`: the growth in experiment [1] is 104%; in experiment [2], 87.8%; in experiment [3] it was 105%; in [4] it was 85.7%; in experiment [5], 109%; in experiment [6] it was 95.3%. Moreover, the growth in [7] was 87.1%; in experiment [8], 86.8%; in experiment [9], 90.6%; in experiment [10], 86.2%.

Take `C1CCC2(CC1)OOCNCOO2`: the growth in experiment [1] was 111%; in experiment [2], -35.4% (active); in [3], 110%; in [4], 120%; in experiment [5], 116%; in [6], 97.3%. For the same compound, the growth was 97.4% in experiment [7], 101% in experiment [8], 98.5% in experiment [9] and 100% in [10].

Consider `C[C@]12C[C@@H](CO)[C@H](O)C[C@@H]1CC[C@@H]1[C@@H]2CC[C@]2(C)[C@@H](O)CC[C@@H]12`, for which the growth in experiment [1] is 106%; in experiment [2], 74.7%; in [3], 90.6%; in [4] it was 111%; in [5], 113%; in experiment [6], 103%. Also, the growth in experiment [7] was 113%; in experiment [8], 95.8%; in experiment [9] it was 90.4%; in experiment [10], 103%.

Take `C1CCC([PH+](C2CCCCC2)C2CCCCC2[PH+](C2CCCCC2)C2CCCCC2)CC1.[Au].[CH-]1CCCCC1CC1CCCC[N-]1` (stereo not given): the growth in experiment [1] is -51.1% (active); in experiment [2], 3.54% (active); in [3], -43.5% (active); in [4], -44.6% (active); in [5] it was -92.7% (active); in [6], -33.6% (active). The growth in experiment [7] was -38.8% (active); in [8] it was -75.1% (active); in experiment [9], -37.3% (active); in experiment [10], -54.6% (active).

With `O=[N+]([O-])c1cc(I)cc([N+](=O)[O-])c1`, the growth in experiment [1] is 105%; in experiment [2] it was 97.9%; in [3] it was 101%; in experiment [4], 95.7%; in experiment [5], 111%; in experiment [6] it was 94.2%. Moreover, the growth in experiment [7] is 110%; in experiment [8], 101%; in experiment [9] it was 98%; in [10], 98.8%.

Consider `CC1=C(O)[C@@](C)(CCCCC[C@H](C)CCCCc2ccc(O)cc2)OOC1=O`, for which the growth is 113% in experiment [1]; 94.4% in experiment [2]; 87.3% in experiment [3]; 85.2% in [4]; 111% in [5]; 110% in experiment [6]. In addition, the growth was 90.4% in experiment [7], 101% in [8], 89.8% in experiment [9] and 96.6% in [10].

On to `CCOP(=O)(Cc1ccc(C#N)cc1)OCC`, for which the growth is 116% in [1]; 100% in [2]; 108% in [3]; 100% in experiment [4]; 115% in experiment [5]; 112% in [6]. For the same compound, the growth in experiment [7] was 108%; in experiment [8], 109%; in experiment [9], 88.8%; in experiment [10], 101%.

With `O=NN1CCCc2cccc(O)c21`, the growth is 10.8% in [1]; 9.43% (active) in [2]; 38.3% in experiment [3]; 78.8% in [4]; -4.04% (active) in experiment [5]; 27.8% in experiment [6]. Moreover, the growth in [7] is 31%; in experiment [8] it was -32.8% (active); in [9], 57.4%; in experiment [10], 22.2%.

For the compound `COc1ccc2c(c1)c(-c1nc(-c3cn(C)c4ncccc34)cs1)cn2CCCCN1CCCCC1`, the growth in experiment [1] was 7.63% (active); in experiment [2], -66.8% (active); in experiment [3] it was -73.9% (active); in experiment [4], -74.8% (active); in experiment [5], -80.1% (active); in [6] it was -37.9% (active). Besides, the growth was -50.1% (active) in [7], -80.2% (active) in experiment [8], -68.3% (active) in experiment [9] and -79.1% (active) in [10].

For the origin of these results see PubChem BioAssay (NCI).
